Rows were chosen to be rich in hits. Some 12% of all compounds tested hit in one or more screens of this group.
Sfp inh: qHTS Assay for Inhibitors of Bacillus subtilis Sfp phosphopantetheinyl transferase (PPTase); 4'-phosphopantetheinyl transferase ffp (Bacillus subtilis), Q9F4F7; Biochemical Sfp PPTase activity, qHTS; Potency, µM, most hits filed as inhibitors; hit rate 3.5% among 310,000; AID 1490, 2009;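 note: the enzyme is Sfp with the accession as filed and its product quenches rhodamine fluorescence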
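Step 1, compound plus 15 nM Sfp-PPTase, 15 min, room temperature. Step 2, add rhodamine-CoA (5 uM) and BHQ-2-YbbR (12.5 uM). Step 3, read 525/598 nm fluorescence at 0 and 30 min.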
RORg inh: qHTS for inhibitors of ROR gamma transcriptional activity. Drosophila S2 Gal4-RORgamma UAS-luciferase reporter, 20 h. Nuclear receptor ROR-gamma (Mus musculus), P51450. hit rate 5.4% among 310,000. Potency, µM (series often up to 53.6 µM), hits mostly inhibitors; note: nearly all actives have a fitted effect of over 60% in size
Target sequence (P51450 whole entry, looked up, the tested form may be a part): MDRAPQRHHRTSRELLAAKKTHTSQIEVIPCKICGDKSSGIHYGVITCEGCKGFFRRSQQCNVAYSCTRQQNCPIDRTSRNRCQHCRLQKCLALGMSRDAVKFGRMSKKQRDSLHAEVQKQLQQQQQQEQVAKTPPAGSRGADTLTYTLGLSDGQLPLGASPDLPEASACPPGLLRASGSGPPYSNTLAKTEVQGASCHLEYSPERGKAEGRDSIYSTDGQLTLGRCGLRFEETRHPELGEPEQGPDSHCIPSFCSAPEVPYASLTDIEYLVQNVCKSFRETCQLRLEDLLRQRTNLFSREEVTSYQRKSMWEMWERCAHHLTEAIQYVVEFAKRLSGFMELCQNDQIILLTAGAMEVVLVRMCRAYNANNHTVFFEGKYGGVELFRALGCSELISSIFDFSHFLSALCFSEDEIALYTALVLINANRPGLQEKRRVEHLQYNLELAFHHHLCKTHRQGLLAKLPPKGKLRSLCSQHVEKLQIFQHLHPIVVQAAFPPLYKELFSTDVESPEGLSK
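Schneider cells (Drosophila), stable Gal4 DBD–ROR gamma + UAS-luc; 1 hr cmpd preincubation; Cu2+ induction 700 uM final; 20 hr ambient; luminescence.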
PLK1 PBD inh: qHTS for Inhibitors of PLK1-PDB (polo-like kinase 1 - polo-box domain): Primary Screen; Serine/threonine-protein kinase PLK1 (Homo sapiens), P53350; Plk1 PBD binding of FITC phosphopeptide, fluorescence polarization; Potency, µM, most hits filed as inhibitors; hit rate 2.8% among 360,000; AID 720504, 2013; note: series mostly up to about 57 µM; nearly all actives have a fitted effect of over 65% in size
ALDH1A1 block: qHTS Assay for Inhibitors of Aldehyde Dehydrogenase 1 (ALDH1A1); hit rate 7.3% among 220,000; AID 1030, 2008; Aldehyde dehydrogenase 1A1 (Homo sapiens), P00352; Purified ALDH1A1, NADH fluorescence, propionaldehyde substrate; Potency, µM (top dose mostly 75.3 µM), most hits filed as inhibitors; active = well fitted inhibition curve with a large enough effect, not every such curve was filed as active; inconclusive = small, poorly fitted or top-dose-only effect, or another doubt; inactive = no such curve, though single readings can be large or run the other way
VP16 counter: VP16 counterscreen qHTS for inhibitors of ROR gamma transcriptional activity; Drosophila S2 Gal4-VP16 UAS-luciferase, luminescence, 20 h; hit rate 3.5% among 310,000; AID 2546, 2010; Potency, µM (doses to about 53.6 µM), most hits filed as inhibitors;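 note: Gal4-VP16 expression switched on by copper sulfate through the metallothionein promoter; nearly all actives have a fitted effect of over 50% in size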
Hits are given with their value; – = inactive; ? = inconclusive; · = not tested or not shown; ! = not active in a repeat; [ ] = dose if it differs, or a comment. Unless noted, calls come from the whole dose curve; as a rule, active = well fitted curve in the direction sought with a large enough effect; inconclusive = small, poorly fitted or top-dose-only effect, or another doubt; inactive = no such curve, though single readings can be large; an effect the other way counts as inactive or inconclusive.

SMILES | Sfp inh | RORg inh | PLK1 PBD inh | ALDH1A1 block | VP16 counter
O=C(Nc1ccc(F)cc1)C(c1ccnc2ccccc12)N1CCN(CC(=O)N2CCCC2)CC1 (stereo not drawn) | · | · | – | · | ·
CC1(C)CC(=O)C=C(c2ccc(-c3ccc(OC(F)(F)F)cc3)cc2)C1=O | · | · | – | · | ·
CC(c1n[nH]c(=S)n1-c1ccccc1)N1CCCCC1 (stereo not drawn) | – | 10µM | – | – | –
CCOc1ccc(N2C(=O)CC(N3CCN(c4ccc(F)cc4)CC3)C2=O)cc1 (stereo not drawn) | – | – | – | · | –
Cc1cc(Br)ccc1OCC(=O)NNC(=O)c1cnccn1 | – | 8.9µM | – | – | ?
CN(C)c1ccc(/C=N/NC(=O)c2ccccc2O)o1 | 16µM | – | – | – | –
Cc1ccc(C)c(C(=O)Nc2cc(C)nn2-c2nc(C)cc(C)n2)c1 | – | 0.501µM | – | – | ?
O=C(O)CC1(CC(=O)NCc2cc(F)cc3c2OCOC3)CCCCC1 | – | – | – | 10µM | –
Cc1noc(C)c1-c1cncnc1NCc1ccccc1 | – | – | · | ? | –
COc1ccccc1Nc1nc(N)nc(CSC(=S)N2CCCCC2C)n1 (stereo not drawn) | – | 7.9µM | – | ? | 7.1µM
O=C(NCc1cc([N+](=O)[O-])ccc1O)c1cccc(NS(=O)(=O)c2ccccc2)c1 | – | 11µM | – | · | 13µM
FC(F)Oc1ccc(NC(=S)NC23CC4CC(CC(C4)C2)C3)cc1 | – | 0.79µM | – | · | 7.1µM
Cc1cccc(-n2c(O)c(C=Nc3ccccc3O)c3ccccc3c2=O)n1 | ? | – | – | · | –
COc1ccc(Cc2c(-c3ccc(C)cc3)nc3ccc(Cl)cn23)c(C)c1 | · | · | – | · | ·
Cc1ccc(-c2nn(-c3ccccc3)cc2/C=N/NC(=O)c2ccncc2)o1 | – | 2.82µM | – | ? | 11.2µM
COc1ccc(O)c(/C=N/NC(=O)c2ccc(N3CCCC3=O)cc2)c1 | – | 2.2µM | – | · | ?
COc1ccc(/C=N/Nc2nnc(C)n2N)cc1OC(C)=O | – | ? | – | · | ?
COCc1cc(C)nc(Nc2ccc(C)cc2C)c1C#N | – | –[0.365 µM] | – | – | ·
CCN(CC)c1ccc2cc(S(=O)(=O)c3ccc(Cl)cc3)c(=O)oc2c1 | – | – | 18.9µM | – | –
O=C(c1cccc(F)c1)N1CCC2(CCCN(c3ccc(-c4ccccc4)cc3)C2)CC1 | – | – | · | – | –
O=C(Oc1ccc(C(=S)N2CCOCC2)cc1)c1ccc([N+](=O)[O-])cc1 | – | – | – | · | –
COC(=O)Cc1n[nH]c(=S)[nH]c1=O | 17.8µM | – | – | – | –
Cc1csc(N/N=C/c2ccc([N+](=O)[O-])cc2)n1 | – | – | – | · | –
c1coc(-c2nc(-c3ccco3)c(-c3ccco3)nc2-c2ccco2)c1 | 35.5µM | – | 11.9µM | ? | –
CC(=O)c1ccc(NC(=S)Nc2ccc3[nH]c(=O)[nH]c3c2)cc1 | – | – | – | – | –
SMILES | Sfp inh | RORg inh | PLK1 PBD inh | ALDH1A1 block | VP16 counter
COC(=O)CNC(=O)C1(CC(C)C)C=CCN1C(=O)c1ccccc1 (stereo not drawn) | – | – | · | – | –
N#CC1=C(C2CC2)CC(c2ccccc2)C(C#N)=C1N (stereo not drawn) | – | – | – | ? | –
Cc1ccc(N=Cc2sc(O)c3ccccc23)c(C)c1 | 22µM | ? | – | 13µM | –
COc1ccc(CCNC(=O)CCCOc2ccc(Cl)cc2)cc1OC | – | – | – | · | –
Cc1ccc2sc(NC(=O)CSc3nc(C)cc(C)c3C#N)nc2c1 | – | 0.71µM | – | ? | ?
COC(=O)C1=C(C)N(c2ccc(Cl)c(Cl)c2)C(=O)C1 | – | 4.5µM | – | ? | 13µM
Cc1ccccc1Oc1ccc2c(c1)[C@@H]1C[C@H](N(C)C(=S)Nc3ccc(F)cc3)[C@H]([C@H](C)O)C(=O)N1CC2 | · | · | – | · | ·
Cc1cccc(NC(=O)c2ccc([N+](=O)[O-])o2)c1C | – | – | – | – | –[10 µM]
O=C(CN1CCCc2ccccc21)NC(=O)NCc1ccccc1 | – | – | – | · | –
C/C(=N\Nc1nc(-c2ccccn2)nc2ccccc12)c1ccc(F)cc1 | – | 0.13µM | – | · | 1.1µM
CCCCCCn1nc(C(=O)Nc2nc3c(s2)CCCC3)c2ccccc2c1=O | – | 10µM | – | – | –
CCOC(=O)[C@@H]1[C@H]2COc3cc(OC)ccc3[C@@H]2N2C(=O)N(c3ccc(Cl)cc3)C(=O)[C@@]12C | – | 8.9µM | – | · | ?
c1ccc2cc(C3CCCCC3)ncc2c1 | · | · | – | · | ·
CCOC(=O)N/N=C1/C[C@@H](O)[C@@H](O)[C@@H]2[C@@H]3C(=O)N(C[C@@H]4CCCO4)C(=O)[C@H]3CC[C@H]12 | – | –[10 µM] | · | –[13.5 µM] | –[10 µM]
C#Cc1cccc(Nc2nc(NCc3ccccc3)nc3ccsc23)c1 | · | · | – | · | ·
O=Cc1ccc(N2CCCCCC2)cc1 | – | – | – | 0.056µM | –
CO[C@H]1C[C@@H]2CC[C@@H](C)[C@@](O)(O2)C(=O)C(=O)N2CCCC[C@H]2C(=O)OC([C@H](C)C[C@@H]2CC[C@@H](O)[C@H](OC)C2)CC(=O)[C@H](C)/C=C(\C)[C@@H](O)[C@@H](OC)C(=O)[C@H](C)C[C@H](C)/C=C/C=C/C=C/1C (stereo partly drawn) | – | – | · | 17.8µM! | –
Cn1cc(CN2CCC(C(=O)NC(c3ccc(-c4ccccc4)cc3)c3cnccn3)CC2)c2ccccc21 (stereo not drawn) | · | · | – | · | ·
CCOC(=O)c1cnn(-c2cc(Oc3ccccc3C)ncn2)c1N | 50.1µM | – | – | – | –
Cc1ccc(C(=O)O)cc1NC(=S)NCCc1ccccc1 | – | – | – | · | –
O=C(O)C1CCCN1 (stereo not drawn) | ? | – | · | · | –
Cc1ccc(C(C)C)c(OCc2ccc(C(=O)N/N=C/c3ccc(O)c(O)c3)cc2)c1 | ? | ? | – | – | 35µM
COc1ccc(-c2ccc(CCC(=O)O)n2C(C)C)cc1 | – | – | – | ? | –
O=C(/C=C/c1cccs1)N1CCCCC1 | – | – | – | ? | –[10 µM]
CCCCN(c1ccccc1)S(=O)(=O)c1cccc(C(=O)Nc2c(C)n(C)n(-c3ccccc3)c2=O)c1 | · | · | – | · | ·
SMILES | Sfp inh | RORg inh | PLK1 PBD inh | ALDH1A1 block | VP16 counter
Cc1ccc(SC(CC(=O)c2ccc(C)cc2)C(=O)O)cc1 (stereo not drawn) | 11.2µM | ? | ? | 0.126µM | ?
Cc1sc(NC(=O)CCCC(=O)O)c(C#N)c1C | – | – | – | – | –
CC1(C)CC(=O)C2=C(C1)OC1=C(C2)C(=O)CC(C)(C)C1 | – | – | – | 18µM | –
O=C(C#Cc1ccccc1)c1cccc([N+](=O)[O-])c1 | – | 5.6µM | 0.6µM | ? | 6.3µM
O=C(NCc1cccnc1)c1cc(C2CCCN(C(=O)c3cccs3)C2)on1 (stereo not drawn) | · | · | – | · | ·
CN(C)c1ncc2nc(-c3ccc(F)cc3)c(=O)n(C3CC3)c2n1 | – | – | · | ? | –
Cc1ccc(C(=O)CSc2nnnn2-c2ccccc2)o1 | – | ? | – | 3.5µM | –
CCCCN(c1ccccc1)S(=O)(=O)c1cccc2cccnc12 | – | – | – | · | 14µM

Bioassay records as filed in PubChem BioAssay.
